In PubChem BioAssay (NCI) one finds growth data, which are given here for 40 compounds.

Where “and” joins values, the source holds several entries; their conditions need not be identical. Equal values may be shown once. This is part of a sample that, as a whole, favours compounds with a hit. Of some 83,000 tested, about 20% had one in any assay.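 Cell lines were cultured in 96-well plates, exposed to a single compound concentration, and assessed for percent growth 48 hours later.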 Calls of active or inactive are those of the source. The calls were made as follows: active = growth percent below 10; inactive = the rest.

The test system of this assay is MDA-MB-468 breast. Briefly: NCI-60 one-dose screen, 48 h (100 = growth as untreated, 0 = no growth, -100 = all killed). The note with it: 10 µM unless noted.
Regarding `Cn1cc(-c2nnc(-c3ccccc3)s2)c2cc(Br)cnc21`, the growth was 59.4% (inactive).
The figure for `CC(/C=N/N1C(=O)c2ccccc2C1=O)c1ccccc1` (stereo not given) is 95.9% (inactive); for `COc1ccc(/C=C2/CN(C(=O)c3ccccc3F)C/C(=C\c3ccc(OC)cc3)C2=O)cc1` it is 1.01% (active).
The figure for `CC#CC#Cc1cccc(=O)o1` is 29.3% (inactive).
The figure for `CCCCCCCCOC(=O)C(C)OC(=O)OCCOCCOC(=O)OC(C)C(=O)OCCCCCCCC` (stereo not given) is 98.6% (inactive); for `Clc1ccc(Nc2ncnc3c2sc2ncccc23)c(Cl)c1` it is 22.2% (inactive).
Consider `CCN1C(=S)N(CC)C2C1N=C(SC)N2/N=C/C=C/c1ccccc1[N+](=O)[O-]` (stereo not given), for which the growth is 99.8% (inactive).
The figure for `COc1ccccc1/C=C1\COc2ccc(-c3ccccc3)cc2C1=O` is 3.14% (active).
The figure for `Cc1ccc2c(C(C[N+](=O)[O-])c3ccccc3F)c(-c3ccccc3)[nH]c2c1` (stereo not given) is 10.5% (inactive).
As for `O=CNc1ccc2c(c1)Cc1cccc(NC=O)c1-2`, the growth was 14.5% (inactive).
The figure for `Cc1cc(N(CCCNc2ccnc3cc(Cl)ccc23)Cc2ccc3c(c2)OCO3)nc(N2CCOCC2)n1` is -14.4% (active).
The figure for `COc1c(B(O)O)cccc1-c1nc2c(F)cc3n[nH]c(C)c3c2c2c1CCCC2` is -7.26% (active); for `CSc1ncccc1C(=O)OCC(=O)Nc1oc(C)c2c(C)n[nH]c(=O)c12` it is 98% (inactive); for `COc1ccc2[nH]cc(C3(c4c[nH]c5ccc(OC)cc45)C(=O)Nc4ccc(Cl)cc43)c2c1` it is 97.7% (inactive).
The figure for `COc1ccc(-c2nc(-c3nc4ccc(Cl)cc4[nH]3)c3ccccn23)cc1` is 61.5% (inactive); for `CCC(O)c1ccc(Br)cc1NC(=O)c1cccc(Cl)c1` (stereo not given) it is 4.57% (active); for `CCCN1CCN(c2ccc3nc(-c4ccc5nc(-c6cc(OC)c(OC)c(OC)c6)[nH]c5c4)[nH]c3c2)CC1` it is 47.1% (inactive).
For the compound `CNc1nc2ncc(-c3c(C)noc3C)cc2n1Cc1ccccc1`, the growth is 34.7% (inactive).
The figure for `c1ccc(Cn2nc3c(c2-c2ccccc2)-c2oncc2CC3)cc1` is 101% (inactive); for `CCOC(=O)/C=C1\S/C(=N\Nc2ccc([N+](=O)[O-])cc2[N+](=O)[O-])N(Cc2ccccc2)C1=O` it is 84.2% (inactive); for `CC1C(=O)NC2=Nc3ccccc3C(=O)NN21` (stereo not given) it is 93.7% (inactive).
The figure for `CN1C(=O)C2(NN=C(c3cccc4ccccc34)S2)c2ccccc21` (stereo not given) is 32.4% (inactive); for `Cc1cc([N+](=O)[O-])c(C)cc1C(=O)O` it is 109% (inactive).
The figure for `Nc1ccc(N=Nc2ccc(S(=O)(=O)O)cc2)cc1S(=O)(=O)O` is 150% (inactive) and 75.5% (inactive); for `COc1ccc2nc3ccccc3c(NCCNCC(C)O)c2c1` (stereo not given) it is -24.6% (active).
For the compound `Cc1cc(NCCCNc2ccnc3cc(Cl)ccc23)nc(Nc2ccc(C(=O)N3CCCCC3)cc2)n1`, the growth is -19% (active).
For the compound `N=C(N)c1ccc(-c2ccc(-c3ccco3)o2)cc1`, the growth is 22.9% (inactive).
The figure for `COc1cc(/C=C/C(C)=O)ccc1O` is 100% (inactive) and 111% (inactive); for `Cc1ncc(-c2ccnc(Nc3ccc(S(C)(=O)=O)cc3)n2)n1C(C)C` it is -48.8% (active); for `Cc1ncsc1CCO` it is 99.2% (inactive) and 107% (inactive).
Turning to `Clc1cc(Cl)cc(Nc2ccc3c(OCCCN4CCOCC4)cccc3n2)c1`, the growth was 20.6% (inactive).
The figure for `C=CCn1c(-c2ccc(-c3nc4ccc(C)cc4[nH]3)cc2)n[nH]c1=S` is 95.6% (inactive); for `C=CCOc1ccc2c(c1)CC=C1[C@@H]2CC[C@]2(C)C(=O)/C(=N/O)C[C@@H]12` it is 55.7% (inactive).
The figure for `CC(=O)N1N=C(c2ccc(F)cc2)CC1c1sc(N(C)Cc2ccccc2)nc1Cl` (stereo not given) is 98.1% (inactive); for `CCOC(=O)c1ccc(Nc2ncnc3c2cnn3-c2cccc(F)c2)cc1` it is 103% (inactive).
The figure for `COc1cc(Cc2cc(-c3ccccc3)n[nH]c2=O)cc(OC)c1OC` is 29% (inactive); for `Cc1cnc(Nc2ccc(N3CCN(C)CC3)cc2)nc1Nc1ccc(Cl)c(NS(=O)(=O)C(C)(C)C)c1` it is 14.9% (inactive).
Turning to `C=C(C)[C@@H]1CC[C@]2(C)[C@H](CC=C3[C@@H]4[C@H](C)[C@@H](C)CC[C@]4(CO)CC[C@]32C)[C@@]1(C)CCCN`, the growth was -54.7% (active).
The figure for `CN1CCN(Cc2ccc(NC(=O)c3[nH]ncc3Nc3cc(OC4CCCC4)ncn3)cc2)CC1` is 16.1% (inactive); for `COc1ccc(C2CC(c3ccc(Nc4nc(NCCO)nc(Nc5ccc(Cl)cc5)n4)cc3)=Nc3c(N)nc(N)nc3N2)cc1` (stereo not given) it is -23% (active).
